Experimental data: PubChem BioAssay (NCATS)
Inconclusive results are not listed. Calls of active or inactive are those of the source. The call rests on the fitted dose curve; in most records, active means well fitted cell-killing curve with a large enough effect; inconclusive means small, poorly fitted or top-dose-only effect, or effect the other way; inactive means no such curve, though single readings can be large or run the other way.

Experiment: Quantitative High-Throughput drug screen in 47 multiple myeloma cell lines against the NCATS MIPE library collection: Karpas417_ECACC cell viability assay (AID 1918961);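 on viability (% of DMSO): 100% = DMSO only wells and 0% = media only wells without cells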
Settings: Karpas417 myeloma viability, CellTiter-Glo ATP luminescence, 48 h; viability (% of DMSO): at 45.8 µM (top of the series)
Method in brief: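 Approved and investigational drugs from MIPE 4.0 were added by pin tool to 500 cells per well. After 48 hours at 37C, ATP-based CellTiter-Glo luminescence indicated remaining viability.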
Potency means the concentration at half of the fitted maximal effect.

SMILES	Potency	viability (% of DMSO)
CC(C)N(CCNC(=O)CN1CCCC1=O)C(C)C	inactive	
CC[C@@]1(O)C(=O)OCc2c1cc1n(c2=O)Cc2cc3ccccc3nc2-1	296 nM (active)	
O=S(=O)(CC1CS1)c1ccc(Oc2ccccc2)cc1 (centres undefined)	9350 nM (active)	
CCOP(=O)(OCC)C(C)NC(=O)N(CCCl)N=O (centres undefined)	inactive	
COc1ccc2c(c1)CN(C)CC2c1ccc(Cl)c(Cl)c1 (centres undefined)	14800 nM (active)	
CCNC(=O)C[C@@H]1N=C(c2ccc(Cl)cc2)c2cc(OC)ccc2-n2c(C)nnc21	13.2 nM (active)	
Cc1c(C(=O)Nc2cccc(C(F)(F)F)c2)cc(-c2ccccc2)n1CCCN1CCOCC1	7430 nM (active)	
CN(C)[C@@H]1C(=O)C(C(N)=O)=C(O)[C@@]2(O)C(=O)C3=C(O)c4c(O)cccc4[C@@](C)(O)[C@H]3[C@H](O)[C@@H]12	inactive	
O=c1[nH]c2ccccc2n1C1CCN(Cc2ccc(-c3[nH]c4cc5ncnc5cc4nc3-c3ccccc3)cc2)CC1	1480 nM (active)	
CC(C)N[C@@H]1CCn2c(=O)[nH]c3cccc(c32)[C@@H]1O	1050 nM (active)	
CC(=O)N(C)c1cccc(-c2ccnc3c(C(=O)c4cccs4)cnn23)c1	23500 nM (active)	
CSCC[C@@H](NC(=O)[C@@H](Cc1ccccc1)NC(=O)CNC(=O)CNC(=O)[C@@H](N)Cc1ccc(O)cc1)C(=O)O		132% (active)
C[C@@H]1O[C@@H](O[C@@H]2C=C3CC[C@@H]4[C@@H](CC[C@]5(C)[C@H](c6ccc(=O)oc6)CC[C@@]45O)[C@@]3(C)CC2)[C@H](O)[C@H](O)[C@H]1O	14.8 nM (active)	
COc1ccc(CC2NCCc3cc(OC)c(OC)cc32)cc1OC (centres undefined)	inactive	
